Results: PubChem BioAssay
The source made the active and inactive calls.

Columns and labels:
[1] = small molecules captured by biotinylated probe aFSTL3 – biochemical, small-molecule microarray, fluorescence 635/667, stem cell growth factor project, primary screen (AID 1064); conditions: higher = more signal;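 further: measures binding of the biotinylated anti-FSTL3 antibody to printed compounds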
[2] = binders from COS7 lysate, DM2A8 probe, primary screen, torsin A project, cell lysate, small-molecule microarray, fluorescence 635/667 (AID 1065); conditions: higher = more signal, COS7 lysate expressing mutant human TOR1A
[3] = small molecules captured by biotinylated probe aFGF2 – biochemical, small-molecule microarray, fluorescence 635/667, stem cell growth factor project, primary screen (AID 1067); conditions: higher = more signal;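 further: measures binding of biotinylated aFGF2 protein to printed compounds on slides; z-score merges feature fluorescence and signal-to-noise across triplicate slides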
[4] = small molecules captured by biotinylated probe aFGF10 – biochemical, small-molecule microarray, fluorescence 635/667, stem cell growth factor project, primary screen (AID 1071); conditions: higher = more signal;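 further: score merges 667 nm spot intensity and signal to noise from triplicate slides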
[5] = molecular target: Neurogenic locus notch homolog protein 2 (Homo sapiens) (UniProt Q04721); assay: small molecules binding Notch2 protein – biochemical, small-molecule microarray, 635 nm fluorescence, stem cell growth factors, primary screen (AID 1073); conditions: higher = more signal
[6] = molecular target: Pro-neuregulin-1, membrane-bound isoform (Homo sapiens) (UniProt Q02297); assay: small molecules binding neuregulin-1 protein – biochemical, small-molecule microarray, fluorescence 635/667, psychiatric disease protein project, primary screen (AID 1075); conditions: NRG1 binding, 635 nm fluorescence, higher = more signal;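 further: score combines 667 nm spot fluorescence with signal to noise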
Chain of Pro-neuregulin-1, membrane-bound isoform (Homo sapiens) (Q02297 whole entry, looked up, the tested form may be a part, canonical isoform): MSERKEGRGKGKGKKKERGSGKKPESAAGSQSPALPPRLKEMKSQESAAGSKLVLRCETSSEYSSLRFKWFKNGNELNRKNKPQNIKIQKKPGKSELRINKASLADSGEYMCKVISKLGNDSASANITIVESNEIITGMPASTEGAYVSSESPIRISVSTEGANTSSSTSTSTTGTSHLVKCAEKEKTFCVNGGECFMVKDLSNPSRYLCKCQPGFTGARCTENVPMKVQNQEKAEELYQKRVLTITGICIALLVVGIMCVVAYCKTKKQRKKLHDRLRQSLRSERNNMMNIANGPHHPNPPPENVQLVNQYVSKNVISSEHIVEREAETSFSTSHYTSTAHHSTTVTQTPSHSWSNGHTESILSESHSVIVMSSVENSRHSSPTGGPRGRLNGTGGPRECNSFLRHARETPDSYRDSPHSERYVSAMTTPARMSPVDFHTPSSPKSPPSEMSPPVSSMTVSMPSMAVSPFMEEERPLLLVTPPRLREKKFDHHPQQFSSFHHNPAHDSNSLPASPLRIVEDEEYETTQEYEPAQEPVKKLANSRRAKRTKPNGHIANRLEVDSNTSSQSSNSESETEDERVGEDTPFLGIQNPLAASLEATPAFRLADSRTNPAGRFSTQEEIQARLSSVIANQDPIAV

[7] = system: Neuregulin-1 EGF-like domain; assay: small molecules binding NRG1 EGF domain – biochemical, small-molecule microarray, 635 nm fluorescence, primary screen (AID 1081); conditions: higher = more signal;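 further: binding of the protein to compounds printed on small-molecule microarray slides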
[8] = FRG1 expression reporter modulators in myotubes – cell-based, C2C12 myotubes, firefly/Renilla luciferase, luminescence, FRG1 inhibition for FSHD, primary screen (AID 1084); conditions: FRG1 promoter luciferase, higher = more signal, called active from +8 up or from −8 down
[9] = small molecules captured by biotinylated probe aFST – biochemical, small-molecule microarray, fluorescence 635/667, stem cell growth factor project, primary screen (AID 1086); conditions: higher = more signal;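 further: score merges 667 nm fluorescence with signal-to-noise of each printed compound spot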
[10] = binders of probe aHhip on microarray, primary screen, stem cell growth factor project, biochemical, small-molecule microarray, fluorescence 635/667 (AID 1087); conditions: higher = more signal;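 further: score merges spot fluorescence at 667nm with spot signal to noise ratio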
[11] = system: PRMT1 (protein arginine N-methyltransferase 1); assay: small molecules binding arginine methyltransferase PRMT1 – biochemical, small-molecule microarray, 635 nm fluorescence, primary screen (AID 1088); conditions: higher = more signal;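 further: binding of Prmt1 protein to compounds spotted on small-molecule microarray slides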
[12] = growth effects on S. cerevisiae YJM789 – YJM789 clinical isolate, OD600, 24 h, basal, primary screen (AID 1089); conditions: higher = more signal, called active from +8 up or from −8 down;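 further: growth of clinical yeast isolate S. cerevisiae YJM 789 seeded 1000 cells per well; test concentration not given here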
[13] = S. pombe growth modifiers, basal conditions – strain 972, OD600, 24 h, no modulator, primary screen (AID 1090);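 further: basal condition with compound alone and no growth modifier present; test concentration not given here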; conditions: S. pombe 972 growth, higher = more signal, called active from +8 up or from −8 down
[14] = budding yeast growth modifiers under rapamycin – strain BY4716, OD600, 96 h, primary screen (AID 1091); further: test concentration not given here; conditions: S. cerevisiae BY4716 + rapamycin, higher = more signal, called active from +8 up or from −8 down
[15] = molecular target: Torsin-1A-interacting protein 2 (Homo sapiens) (UniProt Q8NFQ8); assay: small molecules binding lysate-expressed LULL1 – cell lysate, human LULL1 lysate, 635/667 nm fluorescence, primary screen (AID 1092); conditions: small-molecule microarray, hLULL1 lysate binding, 635 nm fluorescence; higher = more signal;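 further: probe is lysate of COS7 cells overexpressing human LULL1; score merges per-feature 667 nm fluorescence with signal-to-noise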
Chain of Torsin-1A-interacting protein 2 (Homo sapiens) (Q8NFQ8 whole entry, looked up): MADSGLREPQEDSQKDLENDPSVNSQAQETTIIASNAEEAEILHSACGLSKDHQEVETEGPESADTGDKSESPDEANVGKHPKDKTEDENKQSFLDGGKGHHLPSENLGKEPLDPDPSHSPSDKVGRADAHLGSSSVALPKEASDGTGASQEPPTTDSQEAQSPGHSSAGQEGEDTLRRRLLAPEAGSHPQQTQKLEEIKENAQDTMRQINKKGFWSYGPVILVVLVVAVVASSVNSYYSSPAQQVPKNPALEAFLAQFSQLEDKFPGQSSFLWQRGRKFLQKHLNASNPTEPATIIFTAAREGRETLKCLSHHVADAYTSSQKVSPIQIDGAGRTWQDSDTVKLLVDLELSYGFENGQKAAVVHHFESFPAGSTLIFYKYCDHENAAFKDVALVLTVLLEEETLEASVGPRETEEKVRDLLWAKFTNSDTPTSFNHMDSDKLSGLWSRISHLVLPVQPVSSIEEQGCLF

[16] = optical density change of DRC41 E. coli – strain DRC41, OD650, 24 h, E. coli filamentation project, primary screen (AID 1093);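 further: MC1000 strain lacking acrAB efflux and sulA so SOS filamentation is blocked; test concentration not given here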; conditions: E. coli DRC41 growth, higher = more signal, called active from +8 up or from −8 down
[17] = probe aLefty2 binding to arrayed compounds – biochemical, biotinylated probe, 635/667 nm fluorescence, primary screen (AID 1094); conditions: small-molecule microarray, higher = more signal;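 further: score merges spot fluorescence near 667 nm with spot signal-to-noise ratio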
[18] = system: Noggin (protein binding on small-molecule microarray); assay: small molecules binding Noggin protein – biochemical, 635/667 nm fluorescence, primary screen (AID 1095); conditions: 635 nm fluorescence, higher = more signal;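 further: score merges 667 nm feature fluorescence with signal to noise over triplicate slides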
[19] = molecular target: Neurogenic locus notch homolog protein 3 (Homo sapiens) (UniProt Q9UM47); assay: small molecules binding NOTCH3 protein – biochemical, 635/667 nm fluorescence, primary screen (AID 1096); conditions: small-molecule microarray, 635 nm fluorescence, higher = more signal
Chain of Neurogenic locus notch homolog protein 3 (Homo sapiens) (Q9UM47 whole entry, looked up): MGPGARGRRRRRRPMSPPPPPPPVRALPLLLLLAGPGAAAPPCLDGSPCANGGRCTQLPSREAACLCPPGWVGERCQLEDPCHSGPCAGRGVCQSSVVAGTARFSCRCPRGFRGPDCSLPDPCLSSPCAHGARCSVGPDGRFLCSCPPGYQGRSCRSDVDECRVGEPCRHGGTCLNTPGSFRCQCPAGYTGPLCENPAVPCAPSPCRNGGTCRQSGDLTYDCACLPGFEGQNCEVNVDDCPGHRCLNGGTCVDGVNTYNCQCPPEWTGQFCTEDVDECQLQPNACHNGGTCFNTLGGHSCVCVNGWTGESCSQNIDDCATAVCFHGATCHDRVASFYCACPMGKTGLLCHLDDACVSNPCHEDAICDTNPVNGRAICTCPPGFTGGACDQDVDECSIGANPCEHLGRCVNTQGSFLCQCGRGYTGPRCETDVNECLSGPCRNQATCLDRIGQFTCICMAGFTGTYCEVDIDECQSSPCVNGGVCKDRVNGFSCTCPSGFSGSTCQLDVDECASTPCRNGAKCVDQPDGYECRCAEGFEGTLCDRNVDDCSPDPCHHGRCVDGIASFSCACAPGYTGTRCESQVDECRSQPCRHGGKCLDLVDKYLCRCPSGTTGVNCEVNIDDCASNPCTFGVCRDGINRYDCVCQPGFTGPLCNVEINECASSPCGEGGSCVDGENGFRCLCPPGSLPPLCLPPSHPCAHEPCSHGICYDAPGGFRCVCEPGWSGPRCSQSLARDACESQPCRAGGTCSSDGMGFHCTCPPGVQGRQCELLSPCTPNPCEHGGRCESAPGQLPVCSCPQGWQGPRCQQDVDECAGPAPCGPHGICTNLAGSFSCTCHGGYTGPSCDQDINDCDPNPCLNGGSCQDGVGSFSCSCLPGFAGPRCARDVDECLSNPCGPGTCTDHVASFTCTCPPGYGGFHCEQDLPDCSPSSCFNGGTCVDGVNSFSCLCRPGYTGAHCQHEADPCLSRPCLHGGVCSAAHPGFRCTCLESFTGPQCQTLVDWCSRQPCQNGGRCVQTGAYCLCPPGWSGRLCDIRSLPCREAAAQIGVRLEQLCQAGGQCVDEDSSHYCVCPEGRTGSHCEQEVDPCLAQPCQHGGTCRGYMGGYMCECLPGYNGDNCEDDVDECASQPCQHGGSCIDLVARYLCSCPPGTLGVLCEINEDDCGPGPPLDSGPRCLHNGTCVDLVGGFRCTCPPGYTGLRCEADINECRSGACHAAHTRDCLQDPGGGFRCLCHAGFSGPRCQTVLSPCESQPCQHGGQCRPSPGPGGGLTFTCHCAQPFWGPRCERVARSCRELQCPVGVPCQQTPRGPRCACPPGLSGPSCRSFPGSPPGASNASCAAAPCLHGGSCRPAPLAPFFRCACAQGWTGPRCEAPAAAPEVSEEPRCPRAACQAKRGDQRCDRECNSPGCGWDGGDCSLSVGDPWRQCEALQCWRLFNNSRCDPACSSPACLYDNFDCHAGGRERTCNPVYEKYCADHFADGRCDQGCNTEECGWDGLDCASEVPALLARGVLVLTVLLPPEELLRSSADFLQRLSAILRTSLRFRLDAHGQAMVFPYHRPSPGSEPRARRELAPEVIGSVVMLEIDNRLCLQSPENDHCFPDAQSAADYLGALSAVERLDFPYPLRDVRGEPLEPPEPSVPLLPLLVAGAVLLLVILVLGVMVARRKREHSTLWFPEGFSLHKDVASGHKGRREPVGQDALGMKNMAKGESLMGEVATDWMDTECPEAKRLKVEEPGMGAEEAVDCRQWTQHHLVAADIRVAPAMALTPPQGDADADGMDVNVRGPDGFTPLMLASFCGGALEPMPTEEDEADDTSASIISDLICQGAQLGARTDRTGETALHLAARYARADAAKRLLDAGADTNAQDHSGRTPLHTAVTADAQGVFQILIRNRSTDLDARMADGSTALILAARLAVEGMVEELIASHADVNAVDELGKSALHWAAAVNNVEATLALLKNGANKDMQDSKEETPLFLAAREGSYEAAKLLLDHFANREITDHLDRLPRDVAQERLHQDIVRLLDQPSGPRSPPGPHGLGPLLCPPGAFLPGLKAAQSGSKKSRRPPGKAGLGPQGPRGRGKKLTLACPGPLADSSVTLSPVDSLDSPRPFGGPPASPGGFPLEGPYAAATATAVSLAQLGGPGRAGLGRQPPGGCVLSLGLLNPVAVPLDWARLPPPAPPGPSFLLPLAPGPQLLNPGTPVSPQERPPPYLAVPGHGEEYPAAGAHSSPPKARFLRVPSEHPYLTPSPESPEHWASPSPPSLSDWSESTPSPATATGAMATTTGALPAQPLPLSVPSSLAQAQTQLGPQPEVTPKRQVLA

[20] = probe aEGFR binding to arrayed compounds – biochemical, biotinylated probe, 635/667 nm fluorescence, primary screen (AID 1097); conditions: small-molecule microarray, higher = more signal;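 further: probe is a biotinylated anti-EGFR antibody binding compounds printed on slides; score combines fluorescence near 667 nm and signal to noise of each spot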

SMILES	composite z-score [1]	composite z-score [2]	composite z-score [3]	composite z-score [4]	composite z-score [5]	composite z-score [6]	composite z-score [7]	z-score [8]	composite z-score [9]	composite z-score [10]	composite z-score [11]	z-score [12]	z-score [13]	z-score [14]	composite z-score [15]	z-score [16]	composite z-score [17]	composite z-score [18]	composite z-score [19]	composite z-score [20]
CN(C)CCCCCCNC(=O)[C@@H]1C[C@@H]2C(=O)NCC(=O)N2[C@@H]1c1ccc(O)cc1	-0.316	1.51	0.0231	1.26	0.194	0.504	1.34	2.08 (inactive)	0.92	0.107	1.53	-1.2 (inactive)	-0.639 (inactive)	-0.296 (inactive)	2.72	-0.427 (inactive)	-0.16	1.47	1.04	-0.0304
COc1ccc([Si](C)(C)[C@@H]2[C@@H](CCO)O[C@]3(C(=O)N(Cc4ccccc4)c4ccc(N5C(=O)COc6ccccc65)cc43)[C@H]2C)cc1	-0.169	0.217	-0.0973	0.2	0.128	0.666	1.05	-0.409 (inactive)	0.17	-0.0994	1.39	1.56 (inactive)	0.504 (inactive)	9.67 (active)	1.74	2.61 (inactive)	-0.0511	1.09	0.624	-0.187
CCCCC(=C=CC[C@H](O)c1ccccc1OCCO)C[C@H](O)c1ccccn1	-0.0078	1.07	-0.116	-0.0673	-0.285	0.466	0.376	-1.38 (inactive)	0.0552	-0.456	1.13	0.27 (inactive)	-0.132 (inactive)	0.0422 (inactive)	0.0266	1.3 (inactive)	-0.0699	0.939	0.0956	-0.179
COCC1=C([C@H](O)CCc2ccccc2)[C@H](CO)[C@@H]2C(=O)N(C)C(=O)[C@@H]2C1	-0.479	0.24	-0.235	0.367	0.396	0.378	0.15	-2.22 (inactive)	-0.0346	-0.226	0.267	0.119 (inactive)	-0.551 (inactive)	0.165 (inactive)	0.258	1.99 (inactive)	-0.184	0.396	-0.351	-0.106
C=CCC(OC(C)=O)[C@@H]1[C@@H](N(Cc2cccc3ccccc23)C(=O)c2ccc(C)cc2)c2cc(OCCCO)ccc2N1C(=O)c1ccc2ccccc2c1 (stereo not given in full)	-0.0181	0.0379	-0.152	0.409	0.145	-0.126	-0.163	-1.8 (inactive)	0.137	0.0695	0.377	-0.844 (inactive)	0.148 (inactive)	-0.302 (inactive)	1.19	0.649 (inactive)	-0.0574	0.684	0.103	-0.0432
CN1C(=O)C2C=CC(C(O)c3ccc(F)cc3)N(N3CCCCC3)C2C1=O (stereo not given)	1.1	1.72	0.344	0.139	1.44	1.17	1.19	0.532 (inactive)	0.713	0.0274	1.07	1.15 (inactive)	1.27 (inactive)	2.06 (inactive)	2.78	-1.17 (inactive)	0.682	-0.513	0.721	0.204
CCC[C@@H]1C[C@@]1(CCC)[C@@H](NC(=O)c1ccco1)c1ccc(Cl)cc1	-0.0089	-0.441	-0.163	0.0059	-0.259	-0.656	-1.26	-0.632 (inactive)	0.161	-0.313	-1.25	0.349 (inactive)	-0.0896 (inactive)	0.194 (inactive)	-0.825	-1.1 (inactive)	-0.149	-0.174	-0.625	-0.165
NC(=O)[C@@H]1[C@H]2C(=O)O[C@H](c3ccccc3)[C@H](c3ccccc3)N2[C@H](c2ccccc2OCCO)[C@@]12C(=O)Nc1ccc(C#CCCO)cc12	-0.159	0.45	-0.0502	-0.0477	0.0307	0.352	0.0434	0.7 (inactive)	-0.0579	-0.236	-0.155	0.566 (inactive)	-0.145 (inactive)	2.38 (inactive)	0.417	0.973 (inactive)	-0.143	-0.209	-0.196	-0.131
C=C(C)[C@@H]1CC=C(C(O)C2C=CC3C(=O)N(C4CCCCC4)C(=O)C3N2Nc2ccc(OC)cc2)CC1 (stereo not given in full)	-0.128	0.103	0.156	0.594	1.45	1.2	1.02	0.0512 (inactive)	1.32	-0.41	1.55	0.188 (inactive)	0.707 (inactive)	0.785 (inactive)	3.27	-0.357 (inactive)	-0.0009	0.593	1.07	-0.0034
COCCOC(=O)N1C(=O)[C@@]2(c3cc(C#CCC(C(=O)OC)C(=O)OC)ccc31)[C@H](c1ccc(OCCO)cc1)N1[C@H](c3ccccc3)[C@H](c3ccccc3)OC(=O)[C@H]1[C@@H]2C(N)=O	-0.564	-0.461	-0.116	0.245	1.15	0.928	1.22	-0.441 (inactive)	0.78	0.35	1.51	1.47 (inactive)	0.561 (inactive)	4.48 (inactive)	3.22	0.237 (inactive)	0.011	0.543	1.13	-0.0238
